BoNT-A LC inh2 = blocks Botulinum neurotoxin A light chain protease | multiplex microsphere protease substrate cleavage, flow cytometry | inhibition, % at 10 µM | hit rate 0.17% among 360,000 | AID 588499; note: plate controls were buffer without enzyme for full effect and enzyme alone for no effect
Anthrax LF inh2 = blocks Bacillus anthracis lethal factor protease | P15917 | multiplex microsphere protease cleavage assay, LF | inhibition, % at 10 µM | hit rate 0.12% among 360,000 | AID 588501; note: plate controls were buffer without enzyme for full effect and enzyme alone for no effect
BoNT-F LC inh = blocks Botulinum neurotoxin F light chain protease; Multiplex microsphere protease cleavage assay, flow cytometry; inhibition, % at 10 µM; hit rate 0.22% among 360,000; AID 588497; in the data active = inhibition above about 35%, passing the limit was not always enough; inconclusive = no clear call, values can overlap the other calls; note: plate controls were buffer without enzyme for full effect and enzyme alone for no effect
Autofluor counter = flagged as autofluorescent in microsphere protease counterscreen | AID 624483 | compound autofluorescence counterscreen, microsphere flow cytometry; stronger effect = higher value | fluorescence intensity (test concentration not listed) | hit rate 3.1% among 360,000; in the data active = fluorescence intensity above about 16000; inconclusive = no clear call, values can overlap the other calls
GDH-TPI inh = inhibits GDH-TPI coupling enzymes, artifact for Mtb FBA screen. GDH-TPI coupled enzyme counterscreen, NADH absorbance. inhibition, % at 4.8 µM. hit rate 1.2% among 360,000. AID 588335; in the data active = inhibition above about 30%;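 note: 0% = DMSO wells and 100% = wells lacking the enzyme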
Mtb FBA inh = Mtb fructose-bisphosphate aldolase inhibition; AID 588726; inhibition, % at 1 µM; purified M. tuberculosis FBA, fluorescence read-out; P9WQA3; hit rate 2.3% among 360,000; in the data active = inhibition above about 27%;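 note: 0% = vehicle and 100% = reference inhibitor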
Target sequence (P9WQA3 whole entry, looked up): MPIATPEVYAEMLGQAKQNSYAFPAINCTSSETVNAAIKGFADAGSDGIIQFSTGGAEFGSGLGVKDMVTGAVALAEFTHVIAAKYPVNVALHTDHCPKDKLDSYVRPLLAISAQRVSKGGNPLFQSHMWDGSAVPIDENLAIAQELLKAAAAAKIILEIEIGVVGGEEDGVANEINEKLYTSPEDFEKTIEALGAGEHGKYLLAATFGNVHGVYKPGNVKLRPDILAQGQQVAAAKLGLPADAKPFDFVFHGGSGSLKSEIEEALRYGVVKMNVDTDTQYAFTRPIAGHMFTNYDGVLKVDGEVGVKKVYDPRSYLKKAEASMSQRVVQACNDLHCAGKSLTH
An asterisk follows results filed as active; ? = inconclusive; . = no result shown; + = active, no number. Most compounds without a hit are left out; they make up all but 6.7% or so of the library. Cut-off read from the data, not from the text of the source, unless noted: active = inhibition above about 30%; inconclusive = no clear call, values can overlap the other calls; inactive = below that.

SMILES | BoNT-A LC inh2 | Anthrax LF inh2 | BoNT-F LC inh | Autofluor counter | GDH-TPI inh | Mtb FBA inh
Cc1ccnc(N/C=C(/NC(=O)c2ccccc2)C(=O)N/N=C\c2ccc(F)cc2)n1 | 0 | 0 | -3 | 2900 | 54* | 2
O=C(CCN1CCCCC1)c1ccccc1 | ? | 1 | 1 | 16441* | 9 | -1
O=c1[nH]c2ccccc2n1CCCSCCCn1c(=O)[nH]c2ccccc21 | ? | -3 | 3 | 19717* | 12 | -1
COc1cc(/C=C2\C(=O)N(c3cccc(C(=O)O)c3)N=C2C)ccc1OCc1ccccc1 | 0 | -9 | -1 | 3783 | 2 | 1
COC(=O)C1=C(c2c(C)noc2C)C[C@@H]2CC[C@H]1N2C(=O)N1CCC(O)CC1 | 0 | 4 | 2 | 3713 | -10 | 0
Cc1cc(C(F)(F)F)c(C#N)c(=O)[nH]1 | 0 | 1 | -3 | 2177 | 15 | 137*
CN(/N=C/c1ccncc1)c1cnc2ccccc2n1 | 0 | 0 | -8 | 3277 | 33* | -5
CCOc1ccc(-c2nn(-c3ccccc3)cc2/C=C2\SC(=S)N(Cc3ccco3)C2=O)cc1 | 37* | 14 | 6 | 2009 | 6 | 4
Cc1ccc(NC(=O)CN(C)C(=O)CSc2nnc(NC(C)C)s2)cc1 | 3 | -2 | ? | ? | 10 | 4
CC(C)(C)OC(=O)NCCC(=O)Oc1ccc2ccc(=O)oc2c1 | 0 | 2 | -15 | 2810 | 10 | +
COCCNC(=O)c1ccc2c(c1)NC(=O)CS2 | 2 | -8 | 0 | 19046* | -6 | -1
O=C(Cc1cc(=O)oc2cc(O)ccc12)NN=Cc1ccc(N(CCCl)CCCl)cc1 | 0 | 0 | -6 | 2921 | 56* | 182*
Cc1ccccc1-c1nc(CN2CCC(C(=O)NCCCN3CC(C)CC(C)C3)CC2)c(C)o1 (stereo not drawn) | 0 | -2 | 0 | 22754* | 7 | -1
Cc1c(C(=O)Nc2c(N)nc(SCC(=O)NCC3CCCO3)[nH]c2=O)cccc1[N+](=O)[O-] (stereo not drawn) | 0 | 0 | 1 | 5667 | 2 | 0
Cc1ncc(CN2CCN(Cc3ccccc3)C(CCO)C2)s1 (stereo not drawn) | -2 | -4 | -14 | 5913 | 17 | -1
COC(=O)c1sc(S(=O)(=O)N2CCCCC2C(=O)O)c(C(=O)OC)c1C (stereo not drawn) | 1 | 1 | 2 | 3871 | -2 | 1
Cc1cc(C(=O)N2CCN(c3ccccc3)CC2)c(C)o1 | -2 | -1 | -2 | 17012* | 6 | -1
N#Cc1ccccc1Cn1c(-c2cscn2)nc2ccccc21 | ? | -1 | -3 | 22811* | 10 | 2
CCOC(=O)C1C(=O)NC(c2ccccc2)=NC1c1ccc(C(C)C)cc1 (stereo not drawn) | 0 | 1 | ? | 4678 | 13 | 2
CCOC(=O)c1oc2cccc(O)c2c1C | 0 | -1 | -6 | 5806 | 6 | 5
COc1ccc(COC(=O)C2=C(C)NC(=O)NC2c2cccc(OC)c2OC)cc1 (stereo not drawn) | 2 | 10 | ? | 3178 | 4 | -2
CCOc1ccc(CNc2nnnn2C)cc1OC | -1 | -7 | -19 | 3390 | 1 | 0
CCCCn1c(=NC(=O)c2ccco2)c(C(=O)OCC)cc2c(=O)n3cccc(C)c3nc21 | 10 | 7 | 9 | 4023 | 6 | 173*
O=C(c1ccc(Cl)cc1)c1cccc(O)c1 | 0 | 0 | 7 | 4216 | 12 | 2
O=C(CCNS(=O)(=O)c1ccccc1C(F)(F)F)NCCCc1ccccc1 | 0 | -2 | -12 | 4335 | 8 | -1
SMILES | BoNT-A LC inh2 | Anthrax LF inh2 | BoNT-F LC inh | Autofluor counter | GDH-TPI inh | Mtb FBA inh
CN(C(=O)c1ccc(NC(=O)Cc2ccc(NC(=O)C3CCCN(C(=O)C4CCCCC4)C3)cc2)cc1)C1CC1 (stereo not drawn) | 0 | 0 | -1 | 3419 | 3 | 0
CN(C)CCO/N=C(\c1ccc(Br)cc1)c1cccnc1 | -82 | -50 | ? | 21777* | -1 | 2
COc1ccc(OCc2n(CC(=O)OC3CC(C)CCC3C(C)C)c3ccccc3[n+]2C)cc1 (stereo not drawn) | 2 | -1 | 4 | 1816 | 6 | -1
CN(C)C(CNC(=O)CSc1nc2sc3c(c2c(=O)n1C)CCCC3)c1ccccc1 (stereo not drawn) | 0 | -3 | -5 | 3354 | 25 | 3
O=C(O)CCCC(=O)Nc1cccc(-c2nc3ccccc3[nH]2)c1 | 0 | 3 | -3 | 16669* | -1 | 17
Cc1ccccc1OCC1CNC(=O)O1 (stereo not drawn) | 0 | 2 | 0 | 2006 | 6 | 0
Cc1cc(C)cc(NC(=O)C2CCCN(c3nccc(C)n3)C2)c1 (stereo not drawn) | 0 | -4 | 1 | 16127* | 7 | 3
O=C(OCc1cccc(F)c1)c1ccc2c(c1)-c1ccccc1C2=O | 4 | 3 | 3 | 22813* | -6 | -2
CC[n+]1c(/C=C/C=C/N(C(C)=O)c2ccccc2)sc2ccccc21 | ? | ? | ? | 6377 | -4 | -15
Cc1cc(C=C2C(=O)c3ccccc3C2=O)c(C)n1-c1ccc(Cl)cc1 | 2 | 5 | 1 | 20919* | 0 | -5
Cc1cc(C)c(NC(=O)CSc2nc3ccc(N4C(=O)c5ccccc5C4=O)cc3s2)c(C)c1 | 1 | 8 | 0 | 3959 | -6 | -2
O=C(c1cc(Cl)nc2ccccc12)N1CCN(Cc2ccc3c(c2)OCO3)CC1 | 0 | -1 | -2 | 3844 | 3 | -1
Cc1ccc(Cl)cc1NC(=O)c1cc(NC(=O)C2CCCCC2C(=O)O)ccc1N1CCOCC1 (stereo not drawn) | -2 | 1 | 0 | 5994 | 6 | 5
COc1ccccc1C(=O)Nc1ccc2c(c1)OCO2 | 1 | -1 | -2 | 23284* | 0 | 3
COc1ccc(NC(=O)C(CC(=O)O)Cc2ccc(Br)cc2)cc1 (stereo not drawn) | -3 | 16 | ? | 3959 | -6 | 0
O=C(CCN1C(=O)COc2ccccc21)NCCCN1CCc2ccccc2C1 | -11 | -4 | -15 | 18721* | 6 | 3
NC(=O)C1CCN(c2ccc(C(F)(F)F)cc2[N+](=O)[O-])CC1 | 4 | -5 | 3 | 21870* | 2 | -3
C=CCn1c(=O)c2c(nc3n2CCN3c2cccc(Cl)c2C)n(C)c1=O | 0 | -3 | -2 | 16780* | 11 | -1
COc1ccc(NC(=O)c2ccc(-n3cccn3)nc2)c(OC)c1 | -3 | -6 | -6 | 22774* | 8 | 2
O=C1c2ccccc2NC2(CCCC2)N1O | -1 | -2 | -2 | 2788 | 14 | 1
O=C1NC(=O)N(c2ccc(F)cc2)C(=O)/C1=C/c1ccc(N2CCOCC2)cc1 | 0 | -1 | -1 | 3786 | 8 | -2
COc1ccc(CNC(C)(C)C)cc1Cl | 0 | -1 | 1 | 16540* | 9 | 1
CCOC(=O)Cn1c(=O)oc2cc(S(=O)(=O)NCCC(C)C)ccc21 | -1 | -2 | 8 | 4181 | 8 | 4
Nc1ccc(-c2ncc(-c3ccccc3)o2)cc1 | 1 | -2 | 9 | 3939 | 27 | +
O=P(OC1CCCCC1)(OC1CCCCC1)C(O)c1c(Cl)cccc1Cl (stereo not drawn) | -2 | 0 | -5 | 17127* | 1 | 1
CS(=O)(=O)c1ccc(-c2sc3ccccc3c2C#CCCO)cc1 | 0 | 3 | 3 | 4303 | 32* | 17
O=C(Nc1cccc(-c2cnc3ccccc3n2)c1)c1ccco1 | 1 | -4 | 0 | 3492 | 20 | 0

Compound activity deposited in PubChem BioAssay by several laboratories.
